From the antibiotic and cytotoxicity screens of Wong et al. (2023)
The whole screen tested about 39,000 compounds, of which about 3,300 (8.5%) were called active. The sample as a whole holds a higher share of actives than the screen did.

The molecules below were run on HepG2 (assay: cytotoxicity call (relative viability < 0.9)). Settings: 10 µM.
Cc1ccc(S(=O)(=O)N(C)C[C@@H]2Oc3ccc(NC(=O)CCN4CCOCC4)cc3CC(=O)N([C@@H](C)CO)C[C@H]2C)cc1 was tested, and the cytotoxicity call was “inactive”. For C[C@@H]1CN([C@@H](C)CO)C(=O)Cc2cc(NS(=O)(=O)c3ccc(Cl)cc3)ccc2O[C@H]1CN(C)Cc1ccc(C(F)(F)F)cc1, the cytotoxicity call was “inactive”. In the case of CC(C)(O)[C@@H]1CC[C@]2(CO)[C@@H](O)CC[C@](C)(O)[C@H]2[C@@H]1O[C@@H]1O[C@H](CO)[C@@H](O)[C@H](O)[C@H]1O, the cytotoxicity call is reported as “inactive”. In the case of CCC(=C(CC)c1ccc(O)cc1)c1ccc(O)cc1, the cytotoxicity call is reported as “active”. C[C@@H]1CCCCO[C@H](CN(C)Cc2ccccc2)[C@H](C)CN([C@@H](C)CO)C(=O)c2cc(NC(=O)Nc3ccc(C(F)(F)F)cc3)ccc2O1 was tested, and the cytotoxicity call was “active”. In the case of NCc1ccc(S(=O)(=O)O)cc1, the cytotoxicity call is reported as “inactive”. For C[C@H]1CN([C@@H](C)CO)C(=O)c2cc(C#CC3(O)CCCC3)cnc2O[C@@H]1CN(C)C(=O)Nc1ccc2c(c1)OCO2, the cytotoxicity call was “inactive”. For CCS(=O)(=O)N1C[C@]2(CCN(CC2)S(=O)(=O)c2cn(cn2)C)c2c([nH]c3cc(ccc23)OC)[C@@H]1CO, the cytotoxicity call was “inactive”. C[C@H]1CN([C@@H](C)CO)C(=O)CCCn2cc(nn2)CO[C@H]1CN(C)C(=O)Nc1ccccc1C(F)(F)F was tested, and the cytotoxicity call was “inactive”. With C[C@@H]1CCCCO[C@H](CN(C)C(=O)Nc2ccc(C(F)(F)F)cc2)[C@@H](C)CN([C@H](C)CO)C(=O)c2cc(NS(=O)(=O)c3cccs3)ccc2O1 the cytotoxicity call was “inactive”. With CCCNC(=O)C[C@@H]1CC[C@H]2[C@@H](COC[C@@H](O)CN2S(=O)(=O)c2ccc(Oc3ccccc3)cc2)O1 the cytotoxicity call was “inactive”. For Cc1noc(C)c1NC(=O)N(C)C[C@@H]1OCCCC[C@@H](C)Oc2ccc(NS(=O)(=O)c3ccc(F)cc3)cc2C(=O)N([C@H](C)CO)C[C@@H]1C, the cytotoxicity call was “inactive”. With C=CCC[C@@H](Cc1ccc(F)cc1)C(=O)OC[C@H](Cc1c[nH]c2ccccc12)NC(=O)[C@@H](CC=C)CC(=O)N[C@@H](CO)Cc1ccccc1 the cytotoxicity call was “active”. C[C@@H]1CCCCO[C@@H](CN(C)Cc2ccc(Cl)c(Cl)c2)[C@@H](C)CN([C@H](C)CO)C(=O)c2cc(NC(=O)c3ccccc3)ccc2O1 was tested, and the cytotoxicity call was “inactive”. For COc1cccc(NC(=O)N(C)C[C@H]2Oc3ncc(C#Cc4ccncc4)cc3C(=O)N([C@H](C)CO)C[C@H]2C)c1, the cytotoxicity call was “active”. With O=C(C[C@H]1CC[C@H]2[C@@H](COC[C@H](O)CN2C(=O)Nc2ccc(Cl)cc2)O1)NC1Cc2ccccc2C1 the cytotoxicity call was “inactive”. With CCCn1c(=O)c(C)cn2nc(N)nc12 the cytotoxicity call was “inactive”. With CN(C)Cc1nc(=O)c2ccccc2[nH]1 the cytotoxicity call was “inactive”. In the case of COCC#Cc1cnc2c(c1)C(=O)N([C@H](C)CO)C[C@@H](C)[C@@H](CN(C)S(=O)(=O)c1ccccc1)O2, the cytotoxicity call is reported as “inactive”. For C[C@@H]1CCCCO[C@@H](CN(C)CC2CC2)[C@H](C)CN([C@@H](C)CO)C(=O)c2cc(NC(=O)CCC(F)(F)F)ccc2O1, the cytotoxicity call was “inactive”. For O=C(Nc1ccccc1)Nc1ccc(Nc2ccccc2)cc1, the cytotoxicity call was “active”. For C[C@H]1CN([C@@H](C)CO)C(=O)Cc2cc(NC(=O)Nc3ccccc3)ccc2O[C@H]1CN(C)Cc1ccc(C(F)(F)F)cc1, the cytotoxicity call was “active”. In the case of C[C@H]1CN([C@@H](C)CO)C(=O)Cc2cc(NS(=O)(=O)c3cccs3)ccc2O[C@@H]1CN(C)Cc1ccc(Oc2ccccc2)cc1, the cytotoxicity call is reported as “inactive”. With CCN1C[C@]23CN(C(=O)c4cnccn4)C[C@@H](C[C@H]2S1(=O)=O)O3 the cytotoxicity call was “inactive”. For CCOC(=O)C[n+]1ccccc1C, the cytotoxicity call was “inactive”. In the case of Cc1noc(C)c1NC(=O)Nc1ccc2c(c1)C(=O)N([C@H](C)CO)C[C@@H](C)[C@H](CN(C)Cc1ccc(Cl)c(Cl)c1)OCCCC[C@@H](C)O2, the cytotoxicity call is reported as “inactive”. For O=C(O)Cn1cccn1, the cytotoxicity call was “inactive”. For C[C@@H]1CCCCO[C@@H](CN(C)Cc2ccc(Cl)c(Cl)c2)[C@@H](C)CN([C@@H](C)CO)C(=O)c2cc(NC(=O)CCC(F)(F)F)ccc2O1, the cytotoxicity call was “active”. With COC(=O)CNC(=O)c1ccc(F)cc1 the cytotoxicity call was “inactive”. In the case of Cc1ccc(S(=O)(=O)Nc2ccc3c(c2)C(=O)N([C@H](C)CO)C[C@@H](C)[C@@H](CN(C)S(=O)(=O)c2ccc(C)cc2)OCCCC[C@@H](C)O3)cc1, the cytotoxicity call is reported as “inactive”. For C[C@@H]1CCCCO[C@@H](CN(C)Cc2ccc3c(c2)OCO3)[C@@H](C)CN([C@H](C)CO)C(=O)c2cc(NS(=O)(=O)c3ccc(F)cc3)ccc2O1, the cytotoxicity call was “active”. In the case of C[C@@H]1CCCCO[C@H](CN(C)CC2CC2)[C@H](C)CN([C@@H](C)CO)C(=O)c2cc(NS(=O)(=O)c3cn(C)cn3)ccc2O1, the cytotoxicity call is reported as “inactive”. For Nc1nccs1, the cytotoxicity call was “inactive”. In the case of Cc1ccc(S(=O)(=O)N(C)C[C@H]2Oc3ncc(Br)cc3C(=O)N([C@H](C)CO)C[C@@H]2C)cc1, the cytotoxicity call is reported as “inactive”. C[C@H](CO)N1C[C@H](C)[C@@H](CN(C)C(=O)Nc2ccc(C(F)(F)F)cc2)OCCCC[C@H](C)Oc2ccc(NS(=O)(=O)c3ccc(F)cc3)cc2C1=O was tested, and the cytotoxicity call was “inactive”. For C[C@@H]1CN([C@@H](C)CO)S(=O)(=O)c2ccc(C3=CCCCC3)cc2O[C@@H]1CN(C)Cc1cncnc1, the cytotoxicity call was “inactive”. COc1cccc(C(=O)Nc2ccc3c(c2)C(=O)N(C)[C@@H]2CC[C@H](CC(=O)NCC(F)(F)F)O[C@@H]2CO3)c1 was tested, and the cytotoxicity call was “active”. CCCCCCCCCCCCCCCC[N+](C)(C)Cc1ccccc1.[Cl-] was tested, and the cytotoxicity call was “active”. For CC(C)(C)OC(=O)C[C@@H]1CC=CC[C@@H](CC(=O)NCCO)C(=O)N[C@@H](Cc2c[nH]c3ccccc23)COC1=O, the cytotoxicity call was “inactive”. CC(/C=C/C(=O)NO)=C\c1ccccc1OCc1cn(-c2cccc(N(S(=O)(=O)c3ccc(C)cc3)S(=O)(=O)c3ccc(C)cc3)c2)nn1 was tested, and the cytotoxicity call was “active”. In the case of C[C@@H]1CN([C@@H](C)CO)C(=O)Cc2cc(NC(=O)Nc3ccccc3)ccc2O[C@@H]1CN(C)C(=O)Nc1ccc(C(F)(F)F)cc1, the cytotoxicity call is reported as “inactive”. For C[C@@H]1CN([C@@H](C)CO)C(=O)c2cc(NC(=O)C3CCCCC3)ccc2O[C@@H](C)CCCCO[C@@H]1CN(C)Cc1ccc2c(c1)OCO2, the cytotoxicity call was “inactive”. For C[C@@H]1CN([C@@H](C)CO)S(=O)(=O)c2ccc(C#Cc3ccncc3)cc2O[C@H]1CN(C)S(=O)(=O)c1ccccc1, the cytotoxicity call was “active”. In the case of C=CCC[C@H](Cc1ccc(F)cc1)C(=O)OC[C@@H](NC(=O)[C@@H](CC=C)CC(=O)N(CCO)Cc1ccccc1)c1ccccc1, the cytotoxicity call is reported as “inactive”. For CC(C)C(O)=C1C(=O)OC(c2ccoc2)C2(C)C(O)C(O)C34OC5(C)OC3(C12)C(O)C1(O)C(O)C2(C)CC1(O5)C4(C)C2CC(=O)O (centres undefined), the cytotoxicity call was “inactive”. For Cc1cc(C(=O)Nc2cccc3c2O[C@@H](CN(C)C(=O)NC(C)C)[C@H](C)CN([C@H](C)CO)C3=O)n(C)n1, the cytotoxicity call was “inactive”. In the case of O=C(CN1CCOCC1)N[C@H]1CC[C@H](CCNC(=O)C2CCC2)O[C@H]1CO, the cytotoxicity call is reported as “inactive”. In the case of C=CC[C@@H](CC(=O)N(CCO)Cc1ccccc1)C(=O)NC[C@@H](OC(=O)[C@@H](CC=C)Cc1ccc(F)cc1)c1ccccc1, the cytotoxicity call is reported as “inactive”. With CC(C)NC(=O)Nc1ccc2c(c1)CC(=O)N([C@H](C)CO)C[C@@H](C)[C@H](CN(C)Cc1ccc(-c3ccccc3)cc1)O2 the cytotoxicity call was “inactive”. With C[C@@H]1CN([C@@H](C)CO)C(=O)Cc2cc(NC(=O)Cn3cnnn3)ccc2O[C@@H]1CN(C)C(=O)Nc1ccc(F)cc1 the cytotoxicity call was “inactive”. C=CCC[C@@H](Cc1ccc(F)cc1)C(=O)OC[C@H]1CCCN1C(=O)[C@@H](CC=C)CC(=O)N(CCO)Cc1ccccc1 was tested, and the cytotoxicity call was “inactive”. With C[C@H](CO)N1C[C@H](C)[C@H](CN(C)C(=O)Nc2ccc(C(F)(F)F)cc2)Oc2ccc(NC(=O)C3CCCCC3)cc2CC1=O the cytotoxicity call was “inactive”. For Cc1noc(C)c1NC(=O)Nc1ccc2c(c1)CC(=O)N([C@H](C)CO)C[C@@H](C)[C@H](CN(C)Cc1ccc(C(=O)Nc3ccccc3N)cc1)O2, the cytotoxicity call was “inactive”. With CSCc1nc(=O)cc(C(=O)O)[nH]1 the cytotoxicity call was “inactive”. For O=c1cc(-c2ccccc2)oc2cc(O)ccc12, the cytotoxicity call was “inactive”. C[C@H](CO)N1C[C@H](C)[C@H](CN(C)Cc2ccc(C(F)(F)F)cc2)Oc2c(NC(=O)Nc3ccc(C(F)(F)F)cc3)cccc2C1=O was tested, and the cytotoxicity call was “inactive”. For N#CC(=Cc1ccc(O)c(O)c1)C(N)=O, the cytotoxicity call was “inactive”. With Cc1noc(C)c1NC(=O)Nc1ccc2c(c1)CC(=O)N([C@@H](C)CO)C[C@H](C)[C@H](CN(C)Cc1ccc(-c3ccccc3)cc1)O2 the cytotoxicity call was “inactive”. In the case of C[C@@H]1CCCCO[C@@H](CN(C)Cc2ccc(Cl)c(Cl)c2)[C@H](C)CN([C@H](C)CO)C(=O)c2cc(NC(=O)Nc3ccccc3)ccc2O1, the cytotoxicity call is reported as “active”. In the case of C[C@@H]1CN([C@H](C)CO)C(=O)Cc2cc(NC(=O)Nc3ccc(C(F)(F)F)cc3)ccc2O[C@H]1CN(C)C(=O)Nc1ccc2c(c1)OCO2, the cytotoxicity call is reported as “inactive”. C[C@@H]1CN([C@@H](C)CO)C(=O)c2cccc(NS(=O)(=O)c3ccc(F)cc3)c2O[C@H]1CN(C)Cc1ccc(Oc2ccccc2)cc1 was tested, and the cytotoxicity call was “inactive”. For C[C@@H]1CCCCO[C@@H](CN(C)Cc2ccc3c(c2)OCO3)[C@H](C)CN([C@H](C)CO)C(=O)c2cc(NC(=O)NC3CCCCC3)ccc2O1, the cytotoxicity call was “inactive”. For CCC(C)C(=O)OC1CC(C)C=C2C=CC(C)C(CCC3CC(O)CC(=O)O3)C21 (centres undefined), the cytotoxicity call was “inactive”. In the case of Cc1ccc(-c2ccc3c(c2)O[C@H](CN(C)C(=O)CN(C)C)[C@@H](C)CN([C@H](C)CO)S3(=O)=O)cc1, the cytotoxicity call is reported as “inactive”. O=C(O)c1ccc(CNc2cn[nH]c(=O)n2)cc1 was tested, and the cytotoxicity call was “inactive”. Cc1ccc(-n2nc(C(C)(C)C)cc2NC(=O)Nc2ccc(OCCN3CCOCC3)c3ccccc23)cc1 was tested, and the cytotoxicity call was “active”. In the case of C[C@@H]1CN([C@@H](C)CO)C(=O)c2cccc(NS(=O)(=O)c3ccccc3)c2O[C@@H]1CN(C)S(=O)(=O)c1ccccc1, the cytotoxicity call is reported as “inactive”. In the case of COc1ccc(CN(C)C[C@@H]2OCCCC[C@H](C)Oc3ccc(NC(=O)NC4CCCCC4)cc3C(=O)N([C@H](C)CO)C[C@@H]2C)cc1, the cytotoxicity call is reported as “inactive”. In the case of C[C@H]1CN([C@@H](C)CO)C(=O)c2cccc(NC(=O)c3nc4ccccc4s3)c2O[C@@H]1CN(C)C(=O)Nc1ccc(C(F)(F)F)cc1, the cytotoxicity call is reported as “inactive”.
